Out of some 52,000 compounds screened, about 4,300 (8.3%) were called active. Many of the other results were omitted from the sample, so actives are more common in it than they were. A number with no mark means an inactive call. Cut-off read from the data, not from the text of the source: active = survival mostly below about 52% (no sharp cut-off); inactive = mostly above about 56%.
System: DeltatarO mutant
Experiment: S. aureus survival, RN4220 and DeltatarO strains – OD600, teichoic acid synthesis inhibitors, primary screen (AID 463173)
Conditions: S. aureus RN4220 wild type/DeltatarO growth, OD600, 18 h, hits give low values, screened at 18.75 µg/mL (by protocol)

Row | SMILES | survival
1 | O=C(Cn1cnc2ccccc2c1=O)NCCC(=O)Nc1ccc(F)cc1 | 85%
2 | Cc1ccc2nc(-c3ccccn3)c(Nc3ccccc3C)n2c1 | 15%
3 | CCc1nnc(SC(CC)C(=O)Nc2ccc(OC)c(Cl)c2)c2cc3occc3n12 (stereo not drawn) | 72%
4 | Cc1nc2nc(C(F)(F)F)[nH]c2cc1Br | 4% (active)
5 | O=C(CSC1=NCCN1)C1COc2ccccc2O1 (stereo not drawn) | 88%
6 | Cc1cccc(NC(=O)CCCCCn2c(=O)[nH]c3ccsc3c2=O)c1 | 33% (active)
7 | CCOc1ccccc1NC(c1nnc(-c2ccccc2)o1)c1ccc(F)cc1Cl (stereo not drawn) | 1% (active)
8 | COc1ccc(C(=O)/C=C/c2cn(CC(O)CN3CCCCCC3)c3ccccc23)cc1OC (stereo not drawn) | 80%
9 | CCCNS(=O)(=O)c1cc(-c2nn3c(C)nnc3c3ccccc23)ccc1C | 61%
10 | CCCCn1c(SCC(=O)NCCCOC)nc2c(sc3ccccc32)c1=O | 128%
11 | COc1cc(C(=O)NCCOc2ccc(C)c(C)c2)cc(OC)c1OC | 98%
12 | CC1(c2ccc(Cl)cc2Cl)OCC(Cn2cncn2)O1 (stereo not drawn) | 83%
13 | Cc1ccc(CNc2ccc(-c3nc(-c4ccccn4)no3)cc2[N+](=O)[O-])cc1 | 104%
14 | O=C1CC(c2nc(-c3ccccc3)no2)CN1c1ccccc1 (stereo not drawn) | 25% (active)
15 | CCOC(=O)c1cc(S(=O)(=O)N2CCN(c3ccccc3F)CC2)[nH]n1 | -5% (active)
16 | CCOc1ccc(S(=O)(=O)Nc2cc3c(C(=O)OCc4ccccc4)c(C)oc3c3ccccc23)cc1 | 94%
17 | O=C(CSc1nnc(-c2ccccc2F)o1)Nc1cccc(C(F)(F)F)c1 | 54%
18 | COc1ccc(-c2cn3c(n2)sc2cc(C(=O)NCCCc4ccccc4)ccc23)cc1 | 65%
19 | CC(=O)Nc1c(C)nn(-c2ccccc2)c1N1CCC(C(=O)Nc2ccc(C)cc2Cl)CC1 | 72%
20 | COc1ccc(OC)c2sc(N3CCN(C(=O)CCS(=O)(=O)c4ccc(F)cc4)CC3)nc12 | 94%
21 | Cc1ccccc1S(=O)Cc1ccc(C(=O)N2CCN(c3cccc(C)c3C)CC2)o1 (stereo not drawn) | 61%
22 | CC1CN(C(=O)N2CCC(C(=O)NCCC3=CCCCC3)CC2)c2cc(Cl)ccc2O1 (stereo not drawn) | 65%

Row | SMILES | survival
23 | CCCC12CN3CC(CCC)(CN(C1)C3c1c(C)[nH]c(=O)[nH]c1=O)C2=O (stereo not drawn) | 109%
24 | COc1ccc(-c2onc(C)c2C)cc1S(=O)(=O)NCC1CCN(Cc2cc(C)ccc2C)CC1 | 100%
25 | Cc1ccc(C(=O)Nc2ccc(F)cc2)cc1S(=O)(=O)N1CCCCCC1 | 69%
26 | CC(=O)N1CCc2c(sc(NC(=O)CSc3ccc(F)cc3)c2-c2nc3ccccc3s2)C1 | 108%
27 | Cc1ccc(CN(C(=O)COc2ccccc2[N+](=O)[O-])c2ccccn2)o1 | 69%
28 | CCc1ccc(NC(=O)CN2C(=O)C3(SCC(=O)N3c3ccccc3)c3ccccc32)cc1 (stereo not drawn) | 129%
29 | CCOc1ccccc1NS(=O)(=O)c1ccc(N2CCCCS2(=O)=O)cc1 | 97%
30 | CCc1cnc2c(c1SCc1cc(OC)cc(OC)c1)c(=O)n(C)c(=O)n2C | 75%
31 | Cc1ccc(-c2nc(NC(=O)CSc3nc(C)nc4sc5c(c34)CCCC5)ns2)cc1 | 53%
32 | COc1ccc(CCN(Cc2nc3ccccc3c(=O)[nH]2)C(=O)C(C)C)cc1 | 101%
33 | CCOc1ccc(Nc2oc(/C=C/c3cc(OC)c(OC)c(OC)c3)nc2C#N)cc1 | 58%
34 | CCc1ccc(-n2c(=O)c3cccnc3n2CC(=O)N(CC)c2cccc(C)c2)cc1 | 94%
35 | O=C(Oc1ccc(F)cc1)c1nc(SCc2ccc(F)cc2)ncc1Cl | 79%
36 | COc1ccc(NC(=O)c2oc3ccccc3c2NC(=O)C23CC4CC(CC(C4)C2)C3)cc1 | 80%
37 | CCn1c(=O)c2sccc2n2c(CCCC(=O)N3CCN(c4ccccc4OC)CC3)nnc12 | 91%
38 | O=C(NCCCN1CCN(c2ccccc2F)CC1)c1ccc2nc(Cc3ccccc3)oc2c1 | 46% (active)
39 | CC(C)CNS(=O)(=O)c1ccc(S(=O)(=O)N2CCCC(C(=O)NC3CCCCC3)C2)cc1 (stereo not drawn) | 75%
40 | CC(=O)c1ccc(Nc2nc3ccccc3nc2-n2nc(C)cc2C)cc1 | 44% (active)
41 | CCc1ccc(CNC(=O)c2cc3c(=O)oc4ccc(C)cc4c3s2)cc1 | 82%
42 | Cc1nc(-c2ccc(F)cc2)sc1CCNC(=O)c1ccc(OC(C)C)cc1 | 67%
43 | COc1cccc(C(=O)NCc2nc(-c3ccccc3)no2)c1OC | 43% (active)
44 | Cn1c(SCC(=O)Nc2ccccc2F)nc2c([nH]c3ccccc32)c1=O | 115%

Row | SMILES | survival
45 | Cn1cnc(S(=O)(=O)N2CCC(C(=O)N3CCN(c4cccc(C(F)(F)F)c4)CC3)CC2)c1 | 106%
46 | Cc1ccc(NC(=O)CC2Nc3cccc4cccc(c34)NC2=O)cc1 (stereo not drawn) | 61%
47 | O=C(c1ccco1)N1CCN(c2ncnc3sc4c(c23)CCC4)CC1 | 36% (active)
48 | COc1ccc(NC(=O)N(Cc2nnc3n2CCCCC3)c2ccc(OC)c(Cl)c2)cc1 | 60%
49 | CCOC(=O)C1=C(CN2CCN(c3ccc(C)cc3C)CC2)NC(=O)NC1c1ccc(OC)cc1 (stereo not drawn) | 97%
50 | COc1ccc(NC(=O)CNC(=O)Cn2c(C)cc3ccccc3c2=O)c(OC)c1 | 62%
51 | COc1ccccc1CNS(=O)(=O)c1cc(-c2cc(C)no2)ccc1C | 102%
52 | CC(C)(C)NC(=O)CSc1nnc(-c2cccs2)o1 | 102%
53 | COc1ccc(N=Nc2c(N)n[nH]c2N)cc1 | 1% (active)
54 | Cc1onc2c1C(=O)CC(C)(C)C2 | 73%
55 | Cc1ccc(C)c(NC(=O)Cn2c(=O)n(Cc3ccco3)c(=O)c3ccc(C(=O)NC4CCCC4)cc32)c1 | 95%
56 | COc1cc2nc(SCc3cccc(Cl)c3)n3nc(CCn4nc(C)cc4C)nc3c2cc1OC | 79%
57 | COc1ccccc1N1CCN(C(=O)c2ccco2)CC1 | 104%
58 | O=C(CN1C(=O)C2(SCC(=O)N2c2cccc(Cl)c2)c2ccccc21)NCCc1ccccc1 (stereo not drawn) | 104%
59 | Cc1ccc(S(=O)(=O)Cn2nnnc2CN2CCC(Cc3ccccc3)CC2)cc1 | 100%
60 | CCc1ccccc1NC(=O)CSc1nc2c(c(=O)[nH]1)CN(Cc1ccccc1OC)CC2 | 75%
61 | CCOC(=O)c1sc(N2N=C(C)CC2=O)nc1C | 76%
62 | OCCN(CCO)CC(O)Cn1c2ccc(Br)cc2c2cc(Br)ccc21 (stereo not drawn) | 2% (active)
63 | CC(C)(C)OC(=O)N1CCC(c2c(C(=O)NCc3ccccn3)cnn2-c2ccccc2)CC1 | 101%
64 | Cc1nc(CC(=O)Nc2ccc(C)c(C)c2)cs1 | 40% (active)
65 | CSc1cccc(NC(=O)C2CCN(C(=O)c3cnn(-c4ccccc4)c3-n3cccc3)CC2)c1 | 68%
66 | CCc1ccc(OC(C)C(=O)N2CCC(c3nc4ccccc4s3)CC2)cc1 (stereo not drawn) | 28% (active)

Row | SMILES | survival
67 | CCOc1ccc(Br)cc1C1C(C(=O)OC)=C(C)NC2=C1C(=O)c1ccccc12 (stereo not drawn) | 48%
68 | CCOc1ccc(C2=C(C(=O)CC)Sc3nncn3N2C(=O)CC)cc1 | 17% (active)
69 | O=C(c1cc2ccc3cccnc3c2[nH]1)N1CCCCC1 | 69%
70 | CCCCCOC(=O)CSc1nc2sc3c(c2c(=O)n1Cc1ccccc1)CC(C)(C)OC3 | 41% (active)
71 | COc1ccc(CNc2nc(-c3ccco3)nn2S(=O)(=O)c2ccc(Cl)cc2)cc1OC | 61%
72 | Cc1ccc(OCCCCn2cnc3ccccc32)cc1 | 11% (active)
73 | O=C(CN1C(=O)COc2ccc(S(=O)(=O)NC3CCCC3)cc21)NCc1ccccc1Cl | 80%
74 | Cc1c(Cl)cccc1NC(=O)c1cc(-c2cccc(Cl)c2)on1 | 61%
75 | CCC(Oc1ccc(F)cc1)C(=O)Nc1nc2c(s1)CCCC2 (stereo not drawn) | 83%
76 | O=C(Nc1sc2c(c1C(=O)NCc1ccccc1)CCCC2)c1cc(=O)c2ccccc2o1 | 67%
77 | COc1ccc(NC(=O)c2ccc3c(=O)n4nc(Nc5cccc(Cl)c5C)sc4nc3c2)cc1 | 67%
78 | CC(C)CCNC(=O)CCCn1c(=O)c2cccn2c2ccccc21 | 68%
79 | Cc1noc(-c2ccccc2OCC(=O)Nc2ccccc2[N+](=O)[O-])n1 | 39% (active)
80 | Cc1c(C(=O)N(Cc2ccc(N(C)C)cc2)CC2CCCO2)oc2ccccc12 (stereo not drawn) | 61%
81 | CC(C)Oc1ccc(C(=O)N(Cc2ccc(N(C)C)cc2)C2CCS(=O)(=O)C2)cc1 (stereo not drawn) | 54%
82 | COc1ccc(C2C(=O)N(C3CCC(C)CC3)CC(=O)N2CCC2=CCCCC2)cc1OC (stereo not drawn) | -1% (active)
83 | CCOc1ccc(NC(=O)c2c(C)oc3nc(C)nc(N4CCOCC4)c23)cc1 | 93%
84 | CCOC(=O)C1CCCN(c2c3c(nc4cc(-c5ccc(F)cc5)nn24)CCCC3)C1 (stereo not drawn) | 76%
85 | Cc1cc2c(cc1S(=O)(=O)NCc1ccccc1)OCC(=O)N2 | 91%
86 | CC(C)Oc1ccc(CNC(=O)c2ccc(CS(=O)c3cccc(Cl)c3)o2)cc1 (stereo not drawn) | 52% (active)
87 | N#CCCn1cc(CO)c(-c2ccccc2)n1 | 95%
88 | Cc1ccc2oc(-c3cc(NC(=O)c4cccs4)cc(C)c3O)nc2c1 | 138%
